Drawing on PubChem BioAssay (Tox21), this text covers outcome, Potency and max activation for eight compounds.

A number with no mark means an inactive call. Results filed as inconclusive are left out. Active and inactive are the calls of the source. Unless noted, calls follow the shape of the dose curve; as a rule, active = well fitted curve in the direction sought with a large enough effect in the repeat runs; inconclusive = weak or mixed curves; inactive = no such curve, though single readings can be large; an effect the other way counts as inactive or inconclusive.

The target in test [1] is Thyrotropin-releasing hormone receptor (Homo sapiens) (UniProt P34981). Put plainly: qHTS assay to identify small molecule agonists of the thyrotropin-releasing hormone receptor (TRHR) signaling pathway (AID 1346891; calls by dose curve;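 also: HEK293 cells expressing TRHR with calcium dye readout; series mostly up to about 58 µM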). In a few lines:
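HEK293/TRHR cells, 1500 per well, 18 h 37 °C; Ca dye 2 h 37 °C; pin-tool compound addition (agonist mode); kinetic fluorescence 3 min, 1 s reads; 15 concentrations, triplicate.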
Background: In qHTS, concentration-response curves come from the screen itself.

Test [2] in a line: Human pregnane X receptor (PXR) small molecule agonists, qHTS cell viability counter screen (AID 1346977). Also: nearly all actives have a fitted effect of over 50% in size. In a few lines: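 Fluorescence read-out (CellTiter-Fluor) of viability in PXR-Luc HepG2 cells, multiplexed with the luciferase agonist read. Compounds in DMSO added after 5hr plating; 24hr total exposure at 37C, 5% CO2.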
Test [3] is described as follows: Caspase-3/7 induction in HepG2 cells by small molecules, qHTS assay (AID 1346978). Also: nearly all actives have a fitted effect of over 15% in size. Summed up: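 Caspase-3/7 induction was measured by Caspase-Glo 3/7 luminescence (30 min, room temperature) after a 17 hr compound exposure of wild-type HepG2 cells seeded at 2,000 per well and pre-incubated 5 hr.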
Test [4] in a line: Caspase-3/7 induction in CHO-K1 cells by small molecules, qHTS cell viability counter screen (AID 1346979). Also: nearly all actives have a fitted effect of over 35% in size. Summed up:
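CHO-K1 wt, 1,500 cells/well; 5hr pre-incubation 37C/5% CO2; compound pin transfer (DMSO); 16hr exposure; CellTiter-Fluor added, 1hr, fluorescence read.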

Test [5] in a line: Caspase-3/7 induction in CHO-K1 cells by small molecules, qHTS assay (AID 1346980). Also: nearly all actives have a fitted effect of over 15% in size. In a few lines:
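Luminescent Caspase-Glo 3/7 read (30min, room temperature) quantified apoptosis induction. Cells were wild-type CHO-K1, treated with compound for 17hr at 37 C and 5% CO2.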

Test [6] can be described thus: Caspase-3/7 induction in HepG2 cells by small molecules, qHTS cell viability counter screen (AID 1346981). Also: series mostly up to about 92 µM; nearly all actives have a fitted effect of over 30% in size. Summed up: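 In this quantitative HTS counter screen, compounds delivered in DMSO were left on unmodified HepG2 cells for 16 hr at 37 C. Viability was then determined fluorometrically with CellTiter-Fluor, in parallel with caspase-3/7 induction in the same wells.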

The target in test [7] is Nuclear receptor subfamily 1 group I member 2 (Homo sapiens) (UniProt O75469). The test can be described thus: Human pregnane X receptor (PXR) small molecule agonists, qHTS assay (AID 1346982). Also: nearly all actives have a fitted effect of over 35% in size. Also: potency is read from the fitted curve at half-maximal effect. In a few lines:
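Reporter HepG2 cells expressing PXR-Luc are cultured in charcoal-stripped FBS (5%), treated with compounds for 24 hr at 37 C, and assayed by ONE-Glo luminescence after 30 min at room temperature.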

The target of test [8] is Acetylcholinesterase (Homo sapiens) (UniProt P22303). Put plainly: Acetylcholinesterase (AChE) small molecule antagonists: colormetric cell-based qHTS assay (AID 1347395; calls by dose curve; also: nearly all actives have a fitted effect of over 30% in size). Summed up: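 SH-SY5Y cells; cpd 30 min 37 C; + DTNB/acetylthiocholine, 90 min 37 C; colorimetric thiocholine read; qHTS.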
Sequence of Acetylcholinesterase (Homo sapiens) (P22303 whole entry, looked up): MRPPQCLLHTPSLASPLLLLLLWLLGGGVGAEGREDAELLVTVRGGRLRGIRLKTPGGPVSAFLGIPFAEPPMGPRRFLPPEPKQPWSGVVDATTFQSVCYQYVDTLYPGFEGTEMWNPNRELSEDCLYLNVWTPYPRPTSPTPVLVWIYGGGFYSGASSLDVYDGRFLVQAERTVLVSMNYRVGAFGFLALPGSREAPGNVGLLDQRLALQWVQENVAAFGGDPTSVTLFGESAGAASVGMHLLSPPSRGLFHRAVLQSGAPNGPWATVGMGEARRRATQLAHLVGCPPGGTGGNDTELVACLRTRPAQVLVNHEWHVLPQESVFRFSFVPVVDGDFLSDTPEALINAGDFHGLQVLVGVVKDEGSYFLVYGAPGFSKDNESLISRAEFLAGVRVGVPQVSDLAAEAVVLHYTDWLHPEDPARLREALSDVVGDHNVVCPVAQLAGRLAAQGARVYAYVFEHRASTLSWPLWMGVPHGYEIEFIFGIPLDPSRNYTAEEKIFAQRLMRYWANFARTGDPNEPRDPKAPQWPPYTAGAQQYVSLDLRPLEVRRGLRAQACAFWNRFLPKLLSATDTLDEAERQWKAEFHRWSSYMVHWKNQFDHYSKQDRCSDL
For test [9] the target is unchanged. The test can be described thus: Acetylcholinesterase (AChE) small molecule antagonists: enzyme-based qHTS assay (AID 1347397; calls by dose curve; also: nearly all actives have a fitted effect of over 55% in size). Particulars: Potency: AChE enzyme activity inhibition; outcome: AChE enzyme activity inhibition. In a few lines: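 First, recombinant human AChE (50 mU/mL as dispensed) received test compound or DMSO. Second, plates stood 30 min at room temperature. Third, DTNB and acetylthiocholine were added, followed by 10 min at room temperature and colorimetric detection.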

Test [10] shares this target. Put plainly: Acetylcholinesterase (AChE) small molecule antagonists: fluorescence cell-based qHTS assay (AID 1347398; calls by dose curve; also: nearly all actives have a fitted effect of over 50% in size). As to conditions: Potency: AChE activity; outcome: AChE activity. In a few lines: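 Homogeneous quantitative HTS format. SH-SY5Y cells seeded at 2,000 per well settle overnight at 37 C. Compound pretreatment runs 30 min (37 C, 5% CO2); substrate/probe mix then reacts 40 min at RT before reading 490/520 nm.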

Test [11] has the same target. Put plainly: Acetylcholinesterase (AChE) small molecule antagonists: enzyme-based qHTS assay with human liver microsomes (AID 1347399; calls by dose curve; also: nearly all actives have a fitted effect of over 60% in size). Particulars: Potency: qHTS inhibition; outcome: qHTS inhibition. In a few lines: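 Recombinant human AChE (50 mU/mL in the enzyme mix) and human liver microsomes (0.25 mg/mL final) were preincubated with compound and NADPH (0.25 mg/mL final) for 30 min at 37 C. Acetylthiocholine/DTNB was then added; thiocholine was read colorimetrically after 10 min at room temperature.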

In test [12] the target is Cytochrome P450 2D6 (Homo sapiens) (UniProt P10635). Put plainly: Cytochrome P450 Family 2 Subfamily D Member 6 (CYP2D6) small molecule antagonists: luciferase reporter qHTS assay (AID 1671196). Also: nearly all actives have a fitted effect of over 50% in size. Also: potency is read from the fitted curve at half-maximal effect. Summed up:
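Test chemicals meet CYP2D6 plus proluciferin substrate (10 min, RT); NADPH regenerating solution then drives turnover for 1 h. Detection reagent halts the reaction; luminescence measured after 20 min.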

For test [13], the target named is Cytochrome P450 2C19 (Homo sapiens) (UniProt P33261). The test can be described thus: Cytochrome P450 Family 2 Subfamily C Member 19 (CYP2C19) small molecule antagonists: luciferase reporter qHTS assay (AID 1671197). Also: nearly all actives have a fitted effect of over 65% in size. Also: potency is read from the fitted curve at half-maximal effect. Summed up: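 Quantitative high-throughput screen of the Tox21 library using CYP2C19 with proluciferin substrate. Reaction: NADPH regeneration, 37C, 1 h, after 10 min compound preincubation at room temperature. Readout: luminescence.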
Sequence of Cytochrome P450 2C19 (Homo sapiens) (P33261 whole entry, looked up): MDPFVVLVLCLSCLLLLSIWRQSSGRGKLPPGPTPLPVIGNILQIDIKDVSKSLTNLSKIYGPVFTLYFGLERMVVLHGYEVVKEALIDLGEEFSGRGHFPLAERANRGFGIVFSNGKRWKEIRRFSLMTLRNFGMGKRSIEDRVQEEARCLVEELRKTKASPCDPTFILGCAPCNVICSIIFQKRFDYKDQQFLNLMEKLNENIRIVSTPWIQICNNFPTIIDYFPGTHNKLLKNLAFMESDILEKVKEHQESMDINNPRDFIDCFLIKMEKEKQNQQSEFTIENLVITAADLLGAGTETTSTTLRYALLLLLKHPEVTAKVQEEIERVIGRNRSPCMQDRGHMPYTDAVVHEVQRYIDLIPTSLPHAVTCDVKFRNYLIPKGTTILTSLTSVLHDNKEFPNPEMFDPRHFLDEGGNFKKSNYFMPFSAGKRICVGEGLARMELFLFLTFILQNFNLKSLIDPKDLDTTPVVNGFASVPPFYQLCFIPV
For orientation: In a reporter assay the amount or activity of a reporter protein is the signal.

Test [14] deals with Cytochrome P450 2C9 (Homo sapiens) (UniProt P11712). The test can be described thus: Cytochrome P450 Family 2 Subfamily C Member 9 (CYP2C9) small molecule antagonists: luciferase reporter qHTS assay (AID 1671198). Also: nearly all actives have a fitted effect of over 50% in size. Also: potency is read from the fitted curve at half-maximal effect. In a few lines: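 Enzyme-substrate mix preincubated with compound 10 min at room temperature; reaction started with NADPH regeneration solution, 1 h 37C. Luminescent luciferin product read after 20 min detection reagent.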
Sequence of Cytochrome P450 2C9 (Homo sapiens) (P11712 whole entry, looked up): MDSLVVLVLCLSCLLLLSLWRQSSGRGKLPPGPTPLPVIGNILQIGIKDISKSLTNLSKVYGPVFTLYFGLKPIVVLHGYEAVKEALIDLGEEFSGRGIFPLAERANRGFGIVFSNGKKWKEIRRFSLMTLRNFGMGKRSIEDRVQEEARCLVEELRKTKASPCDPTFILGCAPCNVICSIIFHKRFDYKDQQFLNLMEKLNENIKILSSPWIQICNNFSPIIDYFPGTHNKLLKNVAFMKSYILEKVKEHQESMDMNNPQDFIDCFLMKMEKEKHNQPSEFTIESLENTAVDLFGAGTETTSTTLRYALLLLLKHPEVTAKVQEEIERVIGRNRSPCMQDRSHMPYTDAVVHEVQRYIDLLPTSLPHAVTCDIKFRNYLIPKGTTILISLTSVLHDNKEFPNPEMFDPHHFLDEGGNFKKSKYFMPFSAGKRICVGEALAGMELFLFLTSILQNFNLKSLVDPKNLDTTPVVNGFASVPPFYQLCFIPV

Test [15] concerns the target Cytochrome P450 1A2 (Homo sapiens) (UniProt P05177). Put plainly: Cytochrome P450 Family 1 Subfamily A Member 2 (CYP1A2) small molecule antagonists: luciferase reporter qHTS assay (AID 1671199). Also: nearly all actives have a fitted effect of over 50% in size. Also: potency is read from the fitted curve at half-maximal effect. Summed up:
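Steps: enzyme-substrate mix dispensed; test compounds and furafylline control pinned in; 10 min room temperature; NADPH regeneration solution added, 1 h; reaction stopped with luciferin detection reagent; luminescence read after 20 min.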

In test [16] the target is Cytochrome P450 3A4 (Homo sapiens) (UniProt P08684). The test can be described thus: Cytochrome P450 Family 3 Subfamily A Member 4 (CYP3A4) small molecule antagonists: luciferase reporter qHTS assay (AID 1671201). In a few lines:
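Luminescent readout (RLU) proportional to CYP3A4 activity, from luciferin generated off a proluciferin substrate. Enzyme–substrate mix plus compound 10 min at room temp, NADPH regeneration 1 h, detection reagent 20 min.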

In test [17] the target is Voltage-gated inwardly rectifying potassium channel KCNH2 (Homo sapiens) (UniProt Q12809). Put plainly: Human Ether-a-go-go-Related Gene (hERG) channel small molecule antagonists: fluorescence cell-based qHTS assay (AID 1671200). In a few lines:
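Read-out: thallium influx as a surrogate for potassium, tracked as fluorescence (480 nm ex/540 nm em) every second for 2 min after Stimulus Buffer addition in dye-loaded hERG-U2OS cells.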
In general terms: The hERG channel carries a current that helps repolarise heart muscle cells.

The target of test [18] is Nuclear receptor subfamily 1 group I member 2 (Rattus norvegicus) (UniProt Q9R1A7). The test can be described thus: Rat pregnane X receptor (rPXR) activation by small molecules, qHTS assay (AID 1346983). Also: nearly all actives have a fitted effect of over 20% in size. Particulars: rPXR luciferase reporter cells, One-Glo luminescence, 24 h; active compounds read high. Summed up: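 Luminescent readout (One-Glo luciferase, 30 min room temperature) followed 24 hr compound treatment at 37 C of rPXR cells plated 2,000 per well and preincubated 5hr; qHTS format with compounds delivered in DMSO.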
Sequence of Nuclear receptor subfamily 1 group I member 2 (Rattus norvegicus) (Q9R1A7 whole entry, looked up): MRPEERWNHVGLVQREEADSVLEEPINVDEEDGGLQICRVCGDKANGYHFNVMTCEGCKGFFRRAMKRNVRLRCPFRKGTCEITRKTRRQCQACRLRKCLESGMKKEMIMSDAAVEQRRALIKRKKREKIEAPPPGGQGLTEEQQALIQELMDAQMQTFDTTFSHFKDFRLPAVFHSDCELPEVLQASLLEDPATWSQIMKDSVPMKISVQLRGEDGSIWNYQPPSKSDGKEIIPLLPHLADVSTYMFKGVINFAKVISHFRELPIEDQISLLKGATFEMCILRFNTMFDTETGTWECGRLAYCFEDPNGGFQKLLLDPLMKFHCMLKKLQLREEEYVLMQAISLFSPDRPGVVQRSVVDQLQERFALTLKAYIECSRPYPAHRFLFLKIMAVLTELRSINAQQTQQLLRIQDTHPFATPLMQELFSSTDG

For test [19], the target named is Nuclear receptor subfamily 1 group I member 2 (Homo sapiens) (UniProt O75469). The test can be described thus: Human pregnane X receptor (PXR) activation by small molecules, qHTS assay (AID 1346985). Also: nearly all actives have a fitted effect of over 40% in size. Summed up:
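DPX-2 cells (HepG2 co-transfected with a PXR response element and a CYP3A4-promoter luciferase construct) were seeded at 2,000 per well, rested 5 hr at 37C, then exposed to DMSO-dissolved compounds for 24 hr. Activation was read as luciferase luminescence.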
% is scaled to controls: 0 for no effect and ±100 for the full control effect.

Sequence of Nuclear receptor subfamily 1 group I member 2 (Homo sapiens) (O75469 whole entry, looked up): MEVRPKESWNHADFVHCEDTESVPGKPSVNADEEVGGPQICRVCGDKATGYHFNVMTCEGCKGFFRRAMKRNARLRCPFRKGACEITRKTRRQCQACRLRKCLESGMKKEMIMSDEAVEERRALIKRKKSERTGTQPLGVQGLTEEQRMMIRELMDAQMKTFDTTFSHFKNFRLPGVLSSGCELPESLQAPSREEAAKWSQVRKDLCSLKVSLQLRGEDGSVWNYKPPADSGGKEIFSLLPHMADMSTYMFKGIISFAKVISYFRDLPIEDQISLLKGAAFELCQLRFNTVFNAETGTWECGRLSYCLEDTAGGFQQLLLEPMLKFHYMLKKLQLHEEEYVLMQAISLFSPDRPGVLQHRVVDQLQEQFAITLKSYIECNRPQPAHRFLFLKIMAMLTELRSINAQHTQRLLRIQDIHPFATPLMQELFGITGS
Sequence of Thyrotropin-releasing hormone receptor (Homo sapiens) (P34981 whole entry, looked up): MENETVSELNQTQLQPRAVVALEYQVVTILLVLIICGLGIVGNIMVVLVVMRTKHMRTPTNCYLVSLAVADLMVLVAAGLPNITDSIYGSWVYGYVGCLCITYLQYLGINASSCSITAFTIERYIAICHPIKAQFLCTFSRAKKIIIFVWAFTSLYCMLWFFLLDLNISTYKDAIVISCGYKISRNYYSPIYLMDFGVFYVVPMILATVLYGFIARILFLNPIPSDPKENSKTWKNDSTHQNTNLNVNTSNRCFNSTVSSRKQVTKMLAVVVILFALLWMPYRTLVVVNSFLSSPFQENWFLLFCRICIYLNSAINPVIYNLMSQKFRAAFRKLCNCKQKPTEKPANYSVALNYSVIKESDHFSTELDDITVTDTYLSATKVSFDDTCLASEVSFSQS
Sequence of Voltage-gated inwardly rectifying potassium channel KCNH2 (Homo sapiens) (Q12809 whole entry, looked up): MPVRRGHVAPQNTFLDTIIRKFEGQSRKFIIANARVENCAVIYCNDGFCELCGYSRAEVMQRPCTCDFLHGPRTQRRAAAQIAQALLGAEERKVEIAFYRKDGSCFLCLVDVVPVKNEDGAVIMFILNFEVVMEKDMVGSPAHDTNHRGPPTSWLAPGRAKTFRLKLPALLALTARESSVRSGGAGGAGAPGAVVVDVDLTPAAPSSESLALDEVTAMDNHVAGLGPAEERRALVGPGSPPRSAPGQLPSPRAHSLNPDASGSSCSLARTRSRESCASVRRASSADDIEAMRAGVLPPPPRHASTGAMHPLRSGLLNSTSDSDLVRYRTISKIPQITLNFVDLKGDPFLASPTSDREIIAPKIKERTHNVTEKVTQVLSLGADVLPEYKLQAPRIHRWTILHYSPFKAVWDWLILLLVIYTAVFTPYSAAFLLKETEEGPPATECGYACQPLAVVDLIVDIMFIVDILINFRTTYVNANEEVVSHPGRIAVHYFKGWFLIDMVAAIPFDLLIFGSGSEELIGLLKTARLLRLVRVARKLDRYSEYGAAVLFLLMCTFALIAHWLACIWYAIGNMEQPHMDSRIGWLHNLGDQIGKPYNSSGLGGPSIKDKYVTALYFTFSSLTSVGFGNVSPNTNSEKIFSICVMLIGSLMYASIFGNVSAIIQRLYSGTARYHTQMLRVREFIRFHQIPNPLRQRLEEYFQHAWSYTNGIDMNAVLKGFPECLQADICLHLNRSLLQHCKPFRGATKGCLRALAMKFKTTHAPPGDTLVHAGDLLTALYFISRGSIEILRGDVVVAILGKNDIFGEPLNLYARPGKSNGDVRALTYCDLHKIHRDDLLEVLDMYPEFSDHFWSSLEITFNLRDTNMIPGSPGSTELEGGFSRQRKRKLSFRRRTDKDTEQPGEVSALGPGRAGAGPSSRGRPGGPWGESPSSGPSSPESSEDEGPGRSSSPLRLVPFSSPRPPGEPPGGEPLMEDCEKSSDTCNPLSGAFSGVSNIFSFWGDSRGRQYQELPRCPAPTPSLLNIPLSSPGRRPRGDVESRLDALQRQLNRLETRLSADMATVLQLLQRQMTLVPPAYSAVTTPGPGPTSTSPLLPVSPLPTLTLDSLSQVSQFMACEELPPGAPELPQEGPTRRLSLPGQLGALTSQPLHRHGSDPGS
Sequence of Cytochrome P450 3A4 (Homo sapiens) (P08684 whole entry, looked up): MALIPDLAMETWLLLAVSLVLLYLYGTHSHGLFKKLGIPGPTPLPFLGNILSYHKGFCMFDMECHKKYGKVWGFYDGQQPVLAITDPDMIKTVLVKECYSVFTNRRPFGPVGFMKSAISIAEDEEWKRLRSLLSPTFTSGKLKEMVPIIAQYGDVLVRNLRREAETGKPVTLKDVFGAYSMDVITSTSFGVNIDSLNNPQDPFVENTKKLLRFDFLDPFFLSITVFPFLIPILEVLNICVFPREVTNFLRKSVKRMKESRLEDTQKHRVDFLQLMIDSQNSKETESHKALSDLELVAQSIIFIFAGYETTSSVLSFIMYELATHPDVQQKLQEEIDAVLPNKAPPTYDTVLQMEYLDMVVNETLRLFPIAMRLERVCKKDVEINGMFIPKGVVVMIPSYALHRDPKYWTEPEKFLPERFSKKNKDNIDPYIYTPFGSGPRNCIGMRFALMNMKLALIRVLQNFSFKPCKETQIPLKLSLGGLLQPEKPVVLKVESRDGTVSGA
Sequence of Cytochrome P450 2D6 (Homo sapiens) (P10635 whole entry, looked up): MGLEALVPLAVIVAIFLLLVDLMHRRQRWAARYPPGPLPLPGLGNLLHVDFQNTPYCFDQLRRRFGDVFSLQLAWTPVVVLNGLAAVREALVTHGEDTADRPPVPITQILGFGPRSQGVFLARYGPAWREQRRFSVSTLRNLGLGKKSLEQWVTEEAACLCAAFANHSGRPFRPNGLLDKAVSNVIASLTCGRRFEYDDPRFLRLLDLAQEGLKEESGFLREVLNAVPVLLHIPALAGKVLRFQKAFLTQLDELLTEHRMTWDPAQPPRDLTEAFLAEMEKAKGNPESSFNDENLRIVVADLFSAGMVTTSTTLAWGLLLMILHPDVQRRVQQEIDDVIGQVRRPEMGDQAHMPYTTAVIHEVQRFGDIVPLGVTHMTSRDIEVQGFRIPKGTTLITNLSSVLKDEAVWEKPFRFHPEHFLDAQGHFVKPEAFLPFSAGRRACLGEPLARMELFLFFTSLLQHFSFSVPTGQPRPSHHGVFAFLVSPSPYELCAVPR

As for `C#CCOC(=O)/C=C(C)/C=C/CC(C)CCCC(C)C` (stereo unspecified), the outcome in [1], in test [3] and in [5] was inactive. The Potency result in test [2], in [4], in [6], in [7], in test [8] and in test [9] was “inactive” in each case. For the same compound, the Potency entry in test [10], in test [11], in test [12] and in test [16] was “inactive” in each case. In addition, the results for the Potency in [13], in [14] and in test [15] were 79.6 µM (active), 31.7 µM (active) and 28.3 µM (active), respectively.

Take `CON(C)C(=O)Nc1ccc(Br)cc1`: the compound was called inactive in [1], in test [3] and in test [5]. Moreover, the Potency entry in test [2], in test [4], in test [6], in test [8], in test [9] and in test [10] was “inactive” in each case. The Potency entry in [11], in test [12], in test [17] and in test [16] was “inactive” each time. Moreover, the values for the Potency in [7], in test [13] and in test [15] were 38.6 µM (active), 35.6 µM (active) and 5.64 µM (active), respectively.

As for `O=C(NC(=O)c1c(F)cccc1F)Nc1cc(Cl)c(F)c(Cl)c1F`, the compound was called inactive in [1], in test [3] and in test [5]. Besides, the Potency result in test [2], in test [4], in test [6], in test [7], in test [8] and in test [9] was “inactive” each time. Besides, the Potency result in test [10], in test [11], in test [12], in test [17] and in test [16] was “inactive” in each case. Also, the Potency in test [13] is 69.2 µM (active); in test [15] it was 30.9 µM (active).

With `CCC(C)C(C)(COC(N)=O)COC(N)=O` (stereo unspecified), the compound was called inactive in test [1], in test [3] and in test [5]. The Potency result in test [2], in test [4], in test [6], in test [7], in test [8] and in [9] was “inactive” throughout. Moreover, the Potency result in test [10], in [11], in test [12], in [13], in [14] and in test [15] was “inactive” in each case. The Potency entry in [17] and in [16] was “inactive” throughout.

Consider `CCN(CC)CCOC(=O)C(O)(c1ccccc1)c1ccccc1`, for which the compound was classed as inactive in test [1], in test [3] and in [5]. For the same compound, the Potency result in test [2], in test [4], in test [6], in test [7], in test [19] and in [8] was “inactive” each time. For the same compound, the Potency entry in test [9], in test [10], in test [11], in [13] and in test [15] was “inactive” each time. The max activation in test [18] was -2.47%. For the same compound, in test [12], the Potency was 3.47 µM (active).

As to `CCC1(c2cccc(O)c2)CCCCN(C)C1` (stereo unspecified), the result in test [1], in test [3] and in [5] was inactive. Besides, the Potency entry in test [2], in [4], in test [6], in test [7], in test [19] and in test [13] was “inactive” throughout. Also, the Potency result in [15], in test [17] and in test [16] was “inactive” each time. Besides, in [18], the max activation is -1.16%. The Potency in test [12] is 15.5 µM (active).

Consider `CC(C)[N+](C)(CCC(C(N)=O)(c1ccccc1)c1ccccc1)C(C)C`, for which the result in test [1], in [3] and in test [5] was inactive. In addition, the Potency entry in test [2], in test [4], in [6], in [7], in [19] and in [10] was “inactive” in each case. Further, the Potency entry in [11], in test [13] and in [17] was “inactive” each time. Also, the max activation in test [18] is 0.796%. Moreover, the Potency was 0.776 µM (active) in test [12] and 38.9 µM (active) in test [14].

With `CC(C)N(Cc1ccccc1)C(=O)C(C)(C)C`, the call in [1], in test [3] and in [5] was inactive. The Potency entry in [2], in test [4], in [6], in [7], in test [8] and in [9] was “inactive” in each case. Moreover, the Potency entry in test [10], in [11], in test [12], in test [17] and in [16] was “inactive” in each case. Moreover, the Potency was 20 µM (active) in [13] and 35.6 µM (active) in [14].
